According to PubChem BioAssay AID886 (National Center for Advancing Translational Sciences (NCATS), 2007):
Several values for one entry are separate records, joined by “and”; a condition that tells them apart may be missing. Identical values can stand only once. In all, about 73,000 compounds went through this assay and about 2,500 (3.4%) were called active. Inconclusive results (about 7%) are left out. The sample holds actives, similar compounds and a random draw of the others, so the mix is not that of the screen. A number with no mark means an inactive call. The call rests on the fitted dose curve; in most records, active means well fitted inhibition curve with a large enough effect; inconclusive means small, poorly fitted or top-dose-only effect; inactive means no such curve, though single readings can be large or run the other way.

Biological target: 3-hydroxyacyl-CoA dehydrogenase type-2 (Homo sapiens) (UniProt Q99714)
Sequence (Q99714 whole entry, looked up): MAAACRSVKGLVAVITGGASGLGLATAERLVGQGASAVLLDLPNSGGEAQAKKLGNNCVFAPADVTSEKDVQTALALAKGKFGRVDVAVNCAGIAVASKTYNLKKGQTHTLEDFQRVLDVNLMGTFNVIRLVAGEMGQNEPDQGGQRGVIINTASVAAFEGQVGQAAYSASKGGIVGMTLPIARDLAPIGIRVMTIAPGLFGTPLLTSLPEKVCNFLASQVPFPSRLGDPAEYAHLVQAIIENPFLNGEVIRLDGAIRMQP
Sequence (Q99714 whole entry, looked up): as above
Assay: qHTS Assay for Inhibitors of HADH2 (Hydroxyacyl-Coenzyme A Dehydrogenase, Type II); further: nearly all actives have a fitted effect of over 60% in size
Conditions: recombinant HADH2, NADH fluorescence, beta-hydroxybutyryl-CoA; series mostly up to 57.1 µM; activity change, negative = inhibition: at the top concentration
Text: Assay Overview: NIH Molecular Libraries Screening Centers Network [MLSCN] NIH Chemical Genomics Center [NCGC] Structural Genomics Consortium [SGC] Grant Number: None HADH2: Hydroxyacyl-Coenzyme A dehydrogenase, type II, was supplied by researchers at the Structural Genomics Consortium, Oxford University lab (PI Udo Oppermann). The mitochondrial enzyme 17-hydroxysteroid dehydrogenase type 10 (HSD17-10) previously classified as type II hydroxyacyl-CoA dehydrogenase (HADH2) catalyzes the NAD+ dependent oxidation of a variety of substrates including acyl-CoAs, androgens and neurosteroids as well as bile acids(Shafqat N, Marschall HU, Filling C, et al. Biochemical Journal. 2003;376(Pt 1):49-60). The role in neurodegeneration by binding to amyloid-peptide led to its identification (Oppermann UC, et al FEBS Letters. 1999;451(3):238-242 and Yan SD, et al. Nature. 1997;389(6652):689-695), and mutations in its gene appear to be causative for 2-methyl-3-hydroxybutyryl-CoA dehydrogenase deficiency (Ofman R, et al. American Journal of Human Genetics. 2003;72(5):1300-1307). The enzyme was produced by E.coli fermentation as His-tagged recombinant for the purpose of X-ray structure determination, and had been mass-spectrometry characterized. Inhibition of HADH2 activity was screened by utilizing beta-hydroxybutyryl coenzyme A as an electron donor and NAD+ as an electron acceptor/cofactor. An increase in the fluorescence intensity due to conversion of NAD+ to NADH was used to measure the enzyme activity.
Assay Protocol: Buffer: 100 mM Tris-HCl pH 9.0, containing 0.01 % Tween-20. Reagents/Controls: Buffer in columns 3 and 4 as negative control (no enzyme). Substrate/cofactor solution: 1 mM NAD+ and 90 uM beta-hydroxybutyryl coenzyme A (Sigma-Aldrich, St. Louis, MO) final concentrations dispensed throughout the plate. Enzyme: 20 nM HADH2 final concentration in columns 1, 2, 5-48. Column 1 is neutral (100% activity). Column 2 contained titration of apomorphine (Sigma-Aldrich, A 4393, PubChem CID 2215, top concentration 500 uM, then 1:2 dilution in duplicate) Assay Steps: Three uL of enzyme were dispensed to 1536-well Greiner black solid bottom plates. Compounds and controls (23 nL) were transferred via Kalypsys PinTool. The plates were incubated for 15 min at room temperature, and then 1 uL of substrate/cofactor solution was added to start the reaction. The plates were immediately transferred to and read every 30 seconds for 4 min on ViewLux High-throughput CCD imager (Perkin-Elmer) using 360 nm excitation and 450 nm emission fluorescence protocol. The fluorescence intensity difference between the last and the first time points was used to compute reaction progress.
On the % scale 0 is the no-effect control and ±100 the full control effect; potency means the concentration at half of the fitted maximal effect.

SMILES | activity change, negative = inhibition | Potency
CCOC(=O)CCc1c(C)c2ccc(OCc3nn[nH]n3)c(C)c2oc1=O | – | 25.1 µM (active)
O=c1c(-c2cc(F)cc(F)c2)nc2cnc(Oc3ccccc3)nc2n1C[C@H]1CCCO1 | 13.6% | –
Cc1ccc(S(=O)(=O)c2c(N)n(C)c3nc4ccccc4nc23)cc1 | – | 31.6 µM (active)
CCN1CCCC1CNC(=O)c1cc2c(=O)n(C)c3ccccc3c2n1C (stereo not drawn) | – | 31.6 µM (active)
CCc1cc(=O)oc2cc(C)cc(OC(C)C(=O)O)c12 (stereo not drawn) | 35.9% | –
CCOc1ccc(-c2nnc3ccc(SC)nn23)cc1 | 9.93% | –
CC(C)C[C@@H](CC(=O)N[C@@H](CCC(=O)O)CC(=O)O)NC(=O)[C@@H]1CCCC[C@H]1NC(=O)C[C@@H](NC(=O)C[C@H](CO)NC(=O)[C@@H]1CCCC[C@H]1N)C(C)C | -24.3% | –
O=C(NCc1ccc2c(c1)OCO2)c1ccc2c(c1)C(=O)N(CC1CCCO1)C2=O (stereo not drawn) | -0.581% | –
COc1ccc(C(=O)N2CCC[C@@]3(CCN(C(=O)NC(C)C)C3)C2)cc1 | -3.04% | –
CCOC(=O)c1[nH]c2ccc(OC)cc2c1NC(=O)N1CCOCC1 | – | 25.1 µM (active)
O=C(CSc1nnc(-c2ccc(NS(=O)(=O)c3ccccc3)cc2)o1)NCC1CCCO1 (stereo not drawn) | -10.8% | –
CCOC(=O)c1cc2ccccc2nc1C | 3.8% | –
CCCC(=O)Nc1cccc(-c2cn3ccsc3n2)c1 | 5.86% | –
COc1cccc(Cn2c(=O)c(-c3ccccc3)nc3cnc(OC)nc32)c1 | 2.81% | –
Cc1c(S(=O)(=O)O)ccc(N=Nc2c(O)c(C(=O)O)cc3ccccc23)c1Cl | 14% [at 11.4 µM] | –
CC(C)NC(=O)N1CC[C@@]2(CCCN(C(=O)c3cccc(F)c3)C2)C1 | 2.38% | –
Cc1cc(C)c2c(n1)nn1c(-n3ccnc3)cc(C)nc21 | 66.3% | –
Cc1ccccc1NC(=O)c1ccccc1 | -21.2% | –
COC(=O)c1cccc(NC(=O)CSc2nc(C)cc(=O)[nH]2)c1 | -17.2% | –
COc1ccc(-c2n[nH]c(C)c2-c2ccc(OC)c(OC)c2)c(O)c1 | -5.55% | –
NS(=O)(=O)c1cc(C(=O)O)c(Cl)c([N+](=O)[O-])c1Cl | 11.6% [at 11.4 µM] | –
COc1cc(NC(=O)N2CCOCC2)cc(OC)c1 | 5.67% | –
O=c1cc(-c2ccccc2)[nH]c2nc(Cl)ccc12 | – | 25.1 µM (active)
Cn1c(=O)c(-c2ccccc2)nc2cnc(N3CCNCC3)nc21 | 7.59% | –

SMILES | activity change, negative = inhibition | Potency
c1coc(-c2nc3nc4ccccc4n3nc2-c2ccco2)c1 | -23.9% | –
C[C@@H](C(=O)Nc1ccc2ccccc2c1)[C@@H]1C[C@@]1(C)[C@@H](NC(=O)c1cccnc1)c1ccccc1 | 3.59% | –
C1=C(N2CCOCC2)/C(=C/c2nc3ccccc3[nH]2)CC1 | – | 3.98 µM (active)
CCOC(=O)N/N=C1/C[C@@H](O)[C@@H](O)[C@@H]2[C@@H]3C(=O)N(CC)C(=O)[C@H]3CC[C@H]12 | 11.3% [at 11.4 µM] | –
COc1ccc(CCn2c(=N)c(C(=O)NCc3ccco3)cc3c(=O)n4cccc(C)c4nc32)cc1 | 3.86% | –
COc1ccc(OC)c(Nc2nc(-c3ccc(O)c(O)c3)cs2)c1 | – | 0.126 µM (active)
O=S(=O)(O)c1ccc(O)c2ncccc12.O=S(=O)(O)c1ccc(O)c2ncccc12.[Zn] | -19.7% [at 11.4 µM] | –
CCCc1[nH]nc2c1C(c1ccc(OC(=O)c3ccco3)cc1)C(C#N)=C(N)O2 (stereo not drawn) | -4.83% | –
O=C1C(c2[nH]c3ccccc3c2O)=Nc2ccccc21 | 13.6% | –
Nc1ccc2[nH]cc(CCC(=O)O)c2c1 | -22.6% [at 11.4 µM] | –
C=CC(=O)c1ccc2ccccc2c1 | – | 20 µM (active)
CN1C(=O)c2ccc(NC(=O)C3CCCCC3)cc2C1=O | 3.73% | –
Cc1cc(C)cc(N)c1 | -4.7% | –
c1ccc(Oc2ccccc2)cc1 | 4.03% | –
CN1CCC2(CC1)CCN(S(=O)(=O)c1ccccc1)CC2 | 1.8% | –
O=C1C[C@@H](O)[C@@H](O)[C@H]2[C@@H]3C(=O)N(Cc4ccc5c(c4)OCO5)C(=O)[C@@H]3CC[C@H]12 | -4.62% [at 11.4 µM] and -11.5% [at 11.4 µM] | –
O=C(O)c1cccc(S(=O)(=O)NCCO)c1 | -11.5% [at 11.4 µM] | –
O=c1[nH]c(-c2ccccc2)c(-c2ccccc2)[nH]1 | – | 3.16 µM (active)
C[C@]12C=CC(=O)C=C1CC[C@@H]1[C@@H]2C(=O)C[C@@]2(C)[C@H]1CC[C@]2(O)C(=O)CO | 7.63% | –
O=C1C(c2ccccn2)=[N+]([O-])c2ccccc21 | -27.4% | –
COc1ccc(C(=O)n2nc(-c3ccc(Cl)cc3)nc2N)cc1OC | 20% | –
Cc1cc(C)c2c(n1)nn1c(N3CCN(c4cccc(Cl)c4)CC3)cc(C)nc21 | 9.7% | –
CC(=O)N1CCC2(CC1)CCN(c1ccncc1)CC2 | -5.97% | –
CC(C)=CCC/C(C)=C/CO/N=C1/C[C@@H](O)[C@@H](O)[C@@H]2[C@@H]3C(=O)N(C(C)(C)C)C(=O)[C@H]3CC[C@H]12 | 2.13% [at 11.4 µM] | –
